Results as given in the supplement of paper PMC4466140.

How the values were obtained:
Assay in all cases: SPOT peptide array binding signal intensity (averaged, normalized) (arbitrary units (background-subtracted, floor 0; scale differs between SH3 domains)); higher = stronger binding of the SH3 domain to the peptide
AgAbp1 = biological target: AgAbp1
How it was run: (§1)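 E. coli BL21(DE3) was used to express GST-fused SH3 domains from four yeast species, which were then purified on glutathione Sepharose. These were incubated at 10 μg/ml in TBS-based blocking buffer overnight at 4°C on cellulose membranes carrying synthetic 15-mer peptides, in which cysteines were replaced by serines. Binding signal is the replicate average of normalized, background-subtracted spot intensity, in arbitrary units that differ between domains.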

AgBbc1 = biological target: AgBbc1
How it was run: as §1

AgBem1-D1 = biological target: AgBem1-D1
How it was run: as §1

AgBzz1-D1 = biological target: AgBzz1-D1
How it was run: as §1

AgBzz1-D2 = biological target: AgBzz1-D2
How it was run: as §1

AgCyk3 = biological target: AgCyk3
How it was run: as §1

AgFus1 = biological target: AgFus1
How it was run: as §1

AgHof1 = biological target: AgHof1
How it was run: as §1

AgHse1 = biological target: AgHse1
How it was run: as §1

AgLsb1 = biological target: AgLsb1
How it was run: as §1

AgLsb4 = biological target: AgLsb4
How it was run: as §1

AgMyo5 = biological target: AgMyo5
How it was run: as §1

AgNbp2 = biological target: AgNbp2
How it was run: as §1

AgRvs167 = biological target: AgRvs167
How it was run: as §1

AgSho1 = biological target: AgSho1
How it was run: as §1

AgSla1-D1-D2 = biological target: AgSla1-D1-D2
How it was run: as §1

AgSla1-D3 = biological target: AgSla1-D3
How it was run: as §1

CaAbp1-D1 = biological target: CaAbp1-D1
How it was run: as §1

CaAbp1-D2 = biological target: CaAbp1-D2
How it was run: as §1

CaBbc1 = biological target: CaBbc1
How it was run: as §1

CaBem1-D1 = biological target: CaBem1-D1
How it was run: as §1

CaBzz1-D1 = biological target: CaBzz1-D1
How it was run: as §1

CaBzz1-D2 = biological target: CaBzz1-D2
How it was run: as §1

CaCyk3 = biological target: CaCyk3
How it was run: as §1

CaFus1 = biological target: CaFus1
How it was run: as §1

CaHof1 = biological target: CaHof1
How it was run: as §1

CaHse1 = biological target: CaHse1
How it was run: as §1

CaLsb1 = biological target: CaLsb1
How it was run: as §1

CaLsb4 = biological target: CaLsb4
How it was run: as §1

CaMyo5 = biological target: CaMyo5
How it was run: as §1

CaNbp2 = biological target: CaNbp2
How it was run: as §1

CaRvs167 = biological target: CaRvs167
How it was run: as §1

CaRvs167-3 = biological target: CaRvs167-3
How it was run: as §1

CaSho1 = biological target: CaSho1
How it was run: as §1

CaSla1-D1-D2 = biological target: CaSla1-D1-D2
How it was run: as §1

CaSla1-D3 = biological target: CaSla1-D3
How it was run: as §1

ScAbp1 = biological target: ScAbp1
How it was run: as §1

ScBbc1 = biological target: ScBbc1
How it was run: as §1

ScBem1-D1 = biological target: ScBem1-D1
How it was run: as §1

ScBzz1-D1 = biological target: ScBzz1-D1
How it was run: as §1

ScBzz1-D2 = biological target: ScBzz1-D2
How it was run: as §1

ScCyk3 = biological target: ScCyk3
How it was run: as §1

ScFus1 = biological target: ScFus1
How it was run: as §1

ScHof1 = biological target: ScHof1
How it was run: as §1

ScHse1 = biological target: ScHse1
How it was run: as §1

ScLsb1 = biological target: ScLsb1
How it was run: as §1

ScLsb2 = biological target: ScLsb2
How it was run: as §1

ScLsb3 = biological target: ScLsb3
How it was run: as §1

ScLsb4 = biological target: ScLsb4
How it was run: as §1

ScMyo3 = biological target: ScMyo3
How it was run: as §1

ScMyo5 = biological target: ScMyo5
How it was run: as §1

ScNbp2 = biological target: ScNbp2
How it was run: as §1

ScPex13 = biological target: ScPex13
How it was run: as §1

ScRvs167 = biological target: ScRvs167
How it was run: as §1

ScSho1 = biological target: ScSho1
How it was run: as §1

ScSla1-D1-D2 = biological target: ScSla1-D1-D2
How it was run: as §1

ScSla1-D3 = biological target: ScSla1-D3
How it was run: as §1

SpAbp1-D1 = biological target: SpAbp1-D1
How it was run: as §1

SpBbc1 = biological target: SpBbc1
How it was run: as §1

SpBzz1-D1 = biological target: SpBzz1-D1
How it was run: as §1

SpBzz1-D2 = biological target: SpBzz1-D2
How it was run: as §1

SpCyk3 = biological target: SpCyk3
How it was run: as §1

SpHof1 = biological target: SpHof1
How it was run: as §1

SpHof1-2 = biological target: SpHof1-2
How it was run: as §1

SpHof1-3 = biological target: SpHof1-3
How it was run: as §1

SpHse1 = biological target: SpHse1
How it was run: as §1

SpLsb1 = biological target: SpLsb1
How it was run: as §1

SpLsb4 = biological target: SpLsb4
How it was run: as §1

SpMyo1 = biological target: SpMyo1
How it was run: as §1

SpNbp2 = biological target: SpNbp2
How it was run: as §1

SpPex13 = biological target: SpPex13
How it was run: as §1

SpRvs167 = biological target: SpRvs167
How it was run: as §1

SpSla1-D1-D2 = biological target: SpSla1-D1-D2
How it was run: as §1

SpSla1-D3 = biological target: SpSla1-D3
How it was run: as §1

Measured: SPOT peptide array binding signal intensity

PIVPSSPAPPLPLSG
3220: ScMyo5
1.5: ScBzz1-D2 | SpBzz1-D2
11.2: CaBzz1-D2
1: CaRvs167-3 | ScSla1-D1-D2 | SpPex13
52.5: SpBzz1-D1
3230: AgMyo5
14.5: CaFus1
2720: ScMyo3
13.5: AgHse1
611: CaMyo5
3.5: SpRvs167
7.5: ScBzz1-D1 | ScSla1-D3
19: CaBzz1-D1
7: AgSla1-D1-D2 | SpHse1
4.5: CaNbp2
6: SpBbc1
1220: SpMyo1
0.5: CaSla1-D1-D2
≤ 0: all other assays above

QPPLPSSAPPIPTSH
1600: ScMyo5
0.5: CaRvs167-3
510: CaMyo5
2510: ScMyo3
1730: AgMyo5
8.5: CaBem1-D1
4.25: SpBbc1
35: AgBzz1-D1
2.5: CaBzz1-D2 | SpAbp1-D1
not listed: SpBzz1-D2 | SpCyk3 | SpHof1 | SpHof1-2 | SpHof1-3 | SpHse1 | SpLsb1 | SpLsb4 | SpMyo1 | SpNbp2 | SpPex13 | SpRvs167 | SpSla1-D1-D2 | SpSla1-D3
≤ 0: all other assays above

ISPPASPPPEFDFSK
14.5: CaBzz1-D2
2.5: SpBbc1
6: SpHse1
1.5: CaAbp1-D2 | CaSla1-D3
0.833: CaRvs167
3.5: ScSla1-D3
877: SpMyo1
1120: ScMyo3
40: CaMyo5
5: AgSla1-D1-D2
428: ScMyo5
1: CaHof1 | CaHse1 | SpBzz1-D2 | SpSla1-D1-D2
0.5: SpHof1-2
22.5: AgBzz1-D2
781: AgMyo5
0.333: AgRvs167
4: AgFus1
27.5: AgHse1
3: SpSla1-D3
≤ 0: all other assays above
